# Bioassay records from PubChem.
# mut p53 react: mutant p53 pathway re-activators, primary screen, cell-based, SW480, luciferase, single point, HTS; SW480 PUMA-promoter luciferase, p53 mutant reactivation; activation, % at 9.98 µM; actives 1.5% (n = 28,000); AID 624151, 2012; in the data active = activation above about 52%; inconclusive = no clear call, values can overlap the other calls
# STK33 inh: STK33 kinase inhibitors, primary screen, biochemical, luminescence, ADP-Glo, MBP substrate | Serine/threonine-protein kinase 33 (Homo sapiens), Q9BYT3 | inhibition, % at 12.5 µM | actives 0.44% (n = 27,000) | AID 2322, 2010; in the data active = inhibition above about 20%; inconclusive = no clear call, values can overlap the other calls
# ID4 binder: binders of human ID4 protein, primary screen, biochemical, small molecule microarray, single point; actives 1.2% (n = 31,000); calls only; Flag-ID4 binding, fluorescence F/B; call rule not given here;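 also: a binder raises fluorescence above local background on the spot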
# Target sequence (P47928 whole entry, looked up): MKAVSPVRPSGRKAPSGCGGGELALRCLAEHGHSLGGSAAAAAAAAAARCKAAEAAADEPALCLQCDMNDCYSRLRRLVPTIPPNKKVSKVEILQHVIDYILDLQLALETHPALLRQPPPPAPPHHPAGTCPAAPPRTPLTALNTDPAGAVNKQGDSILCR
# Starred values were filed as active, the others as inactive; i = inactive; ? = inconclusive; · = not tested or not shown; + = active, no number. Hits are enriched below; roughly 2% of the tested compounds scored in any of these assays.
SMILES,mut p53 react,STK33 inh,ID4 binder
CCOC(=O)c1ccccc1NC(=O)COc1ccccc1C,13,3,i
Cc1ccc(S(=O)(=O)NCCC(=O)Oc2ccc3c(=O)c(-c4ccc(F)cc4)coc3c2)cc1,105*,1,i
C=C1CC[C@H]2[C@](C)(CCC[C@]2(C)C(=O)OC)[C@H]1CC/C(C)=C/C(=O)O,8,-4,i
COc1ccc(NC(=O)Nc2cccc3c2O[C@H](CN(C)S(=O)(=O)c2ccc(Cl)cc2)[C@H](C)CN([C@@H](C)CO)C3=O)cc1,11,·,+
CC(=O)OC[C@]12[C@H](OC(C)=O)[C@H](OC(C)=O)[C@@H]3[C@@H](OC(C)=O)[C@@]14O[C@@]3(C)COC(=O)c1cnccc1CC[C@H](C)C(=O)O[C@@]4(C)[C@@H](O)[C@H](O)[C@@H]2OC(C)=O,·,1,·
O=C(CSc1ncnc2sc3c(c12)CCCC3)Nc1cccc(F)c1,13,1,i
CS(=O)(=O)N(CC(=O)Nc1ccc(Oc2ccccc2)cc1)c1ccc2c(c1)OCCO2,27,-1,i
O=c1n(-c2ccc(F)cc2)nc2n1CCCN2,67*,·,i
O=C(CC1(O)C(=O)N(CCc2ccccc2)c2ccc(Br)cc21)c1ccncc1 (centres undefined),8,1,i
Cc1cc(OCC(=O)NCc2ccccn2)c(C)cc1Br,119*,-1,i
COc1ccc(N2C(=O)CC(SCCc3nc4ccccc4[nH]3)C2=O)cc1 (centres undefined),-8,0,i
CC(=O)c1ccc(N2CCOCC2)cc1O,·,·,i
Cc1ccccc1OCC(=O)Nc1cccc(-c2nc3ccccc3s2)c1,79*,1,i
COc1ccc(S(=O)(=O)Nc2cccnc2)cc1C(=O)O,6,-10,i
O=c1[nH]c2ccc(Cl)cc2c2oc(-c3ccccc3)nc12,·,-1,·
COc1ccc(-c2cc(=O)[nH]c(SCC(=O)Nc3cccc(Cl)c3C)n2)cc1,5,2,i
COc1ccc(-c2cc(=O)c3cc(OC)ccc3o2)cc1,·,6,i
O=C(CCCOc1ccc(Cl)cc1Cl)Nc1ccccc1[N+](=O)[O-],2,1,i
O=S(=O)(Nc1ncccn1)c1ccc(NC(=S)Nc2ccc3c(c2)CCC3)cc1,19,-5,i
CCCCn1c(SCC(N)=O)nc2c1c(=O)n(C)c(=O)n2C,-6,3,i
c1ccc(OCCCc2nc(-c3ccccn3)no2)cc1,69*,1,i
O=C(CCCCCCCCc1ccccc1)c1c(O)cc(O)cc1O,-6,-4,i
c1ccc(CNc2ncnc3scc(C4COc5ccccc5O4)c23)cc1 (centres undefined),-6,1,i
COC(=O)c1c2oc(c1C(=O)OC)C(=O)N[C@H](Cc1ccccc1)Cn1cc(nn1)CNC(=O)[C@H](Cc1ccccc1)NC(=O)N[C@@H](CO)CC2,·,·,+
COc1ccccc1C(=O)Nc1ccc2c(c1)nc(CCNC(C)=O)n2C,131*,0,i
SMILES,mut p53 react,STK33 inh,ID4 binder
COC(=O)c1ccc(Cl)c(NC(=O)CSc2nnc(-c3cc(OC)cc(OC)c3)o2)c1,-44,0,i
N#Cc1c(NC(=O)CSc2nc(-c3ccccc3)cc(C(F)(F)F)n2)sc2c1CCCCC2,-27,-5,i
O=c1cc(-c2ccc(O[C@@H]3O[C@H](CO)[C@@H](O)[C@H](O)[C@H]3O)cc2)oc2cc(O)cc(O)c12,·,50*,i
Cc1ccccc1C(=O)Nc1ccc(OCC(=O)O)cc1,-8,0,+
Cc1c(C(=O)C2C(=O)C(=O)N(Cc3cccnc3)C2c2ccc(F)cc2)cnn1-c1ccccc1 (centres undefined),6,2,i
CC(C)CNC(=O)C(=O)NCc1ccccn1,2,-5,i
COC(=O)c1c2oc(c1C(=O)OC)C(=O)N[C@@H](Cc1ccccc1)Cn1cc(nn1)CNC(=O)[C@H](Cc1ccccc1)NC(=O)N[C@@H](CO)CC2,·,·,i
C[C@H]1CN([C@@H](C)CO)C(=O)c2cc(-c3cccc(F)c3)cnc2O[C@H]1CN(C)C(=O)Nc1cc(F)ccc1F,-4,·,+
CCCn1c2ccccc2c2nnc(SCCC(=O)O)nc21,7,-1,i
Cc1sc(NC(=S)NC(=O)Cc2cccc3ccccc23)c(C(N)=O)c1C,0,8,i
COc1ccc(OCC(=O)Nc2cc(-c3nc4ccccc4s3)ccc2C)cc1,30,6,i
O=C(CSc1nnc(-c2ccc([N+](=O)[O-])cc2)n1-c1ccccc1)Nc1ccc(F)cc1,-4,-1,i
O=C(CSc1ncnc2sc3c(c12)CCC3)Nc1cccc(-c2nc3ccccc3s2)c1,80*,-1,i
CS(=O)(=O)N(CC(=O)NC1CCCC1)c1ccc(Cl)cc1,-1,-2,i
CC1CCC2(C(=O)OC3OC(CO)C(O)C(O)C3O)CCC3(C(=O)O)C(=CCC4C5(C)CCC(O)C(C)(C)C5CCC43C)C2C1C (centres undefined),10,2,i
CCCn1nnnc1NC(=O)COc1ccc(Cl)c(C)c1,-11,-1,i
Cn1c(=O)c2c(nc(N3CCOCC3)n2CCCN)n(C)c1=O,2,-1,+
Cc1ccn2cc(-c3cccc(NS(=O)(=O)c4cc([N+](=O)[O-])ccc4C)c3)nc2c1,111*,0,i
c1cncc(-c2nn3c(C4COc5ccccc5O4)nnc3s2)c1 (centres undefined),3,-3,i
Cc1cc(C)cc(N(CC(=O)Nc2ccc(Br)c(Cl)c2)S(C)(=O)=O)c1,-8,1,i
O=C(NCCCN1CCCC1=O)c1cc(-c2ccccn2)nc2ccc(Br)cc12,-10,0,i
Cc1cc(C(F)(F)F)nc(SCC(=O)Nc2ccc(I)cc2)c1C#N,14,-1,i
COc1ccc(C(=O)Nc2sc3c(c2C(=O)Nc2cccc(OC)c2)CCC3)cc1,71*,2,i
O=c1c(O[C@@H]2O[C@H](CO)[C@H](O)[C@H](O)[C@H]2O)c(-c2ccc(O)c(O)c2)oc2cc(O)cc(O)c12,·,5,·
CCc1cccc(OCC(=O)Nc2cccc(-c3nnc(-c4ccccc4)o3)c2)c1,98*,6,i
SMILES,mut p53 react,STK33 inh,ID4 binder
COc1ccc(OC)c(NC(=O)CNC(=O)c2ccc(C(C)(C)C)cc2)c1,7,-1,i
CCOC(=O)c1ccccc1NC(=O)COc1ccccc1,8,1,i
CC(=O)OC[C@H]1O[C@@H](Oc2ccccc2COC(=O)C2(O)C=CCCC2=O)[C@H](OC(C)=O)[C@@H](O)[C@@H]1O (some centres undefined),·,-2,·
CN(C)CCCn1cc(C2=C(c3c[nH]c4ccccc34)C(=O)NC2=O)c2ccccc21,·,114*,i
COc1cccc(OCC(=O)Nc2cccc(-c3nnc(-c4ccccc4)o3)c2)c1,101*,11,i
Cc1ccc(Cn2nc(C)c(NC(=O)c3nc4ncccn4n3)c2C)cc1,-12,2,i
CCc1ccc(OCC(=O)Nc2sc3c(c2C(N)=O)CCCC3)c(Br)c1,20,7,i
COC(=O)c1c(-c2ccc(OC)c(OC)c2)csc1NC(=O)COc1ccccc1,19,0,i
C=CCSc1n[nH]c(-c2ccc(C(F)(F)F)cc2)n1,111*,·,i
CNC[C@H]1OCCCC[C@@H](C)Oc2ccc(NC(=O)Nc3ccc4c(c3)OCO4)cc2C(=O)N([C@@H](C)CO)C[C@H]1C,-6,·,+
